# From PubChem
# HDAC3 inhib – human HDAC3 inhibition. O15379. recombinant HDAC3, fluorogenic peptide/trypsin coupled, fluorescence. inhibition, % at 8.3 µM. hit rate 0.15% among 320,000. AID 2718; in the data active = inhibition above about 26%, passing the limit was not always enough
# Rtt109 Vps75 – inhibitors of Candida albicans Rtt109/Vps75 histone acetyltransferase; Q5AAJ8; AID 540336; hit rate 0.16% among 330,000; inhibition, % at 34.9 µM; purified Rtt109/Vps75, ThioGlo CoA-SH fluorescence, 4 h;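 active = inhibition of at least 50% in every replicate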
# Rce1 inh – inhibitors of yeast Ras-converting enzyme. calls only. Q03530. yeast membranes, quenched prenylated peptide cleavage fluorescence. hit rate 0.27% among 290,000. AID 2563;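 active = fall in fluorescence gain of 50% or more versus controls, with final raw signal at or below 3038400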;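 note: plate controls were neutral control wells for no effect and wells lacking membranes for full effect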
# Target sequence (Q03530 whole entry, looked up): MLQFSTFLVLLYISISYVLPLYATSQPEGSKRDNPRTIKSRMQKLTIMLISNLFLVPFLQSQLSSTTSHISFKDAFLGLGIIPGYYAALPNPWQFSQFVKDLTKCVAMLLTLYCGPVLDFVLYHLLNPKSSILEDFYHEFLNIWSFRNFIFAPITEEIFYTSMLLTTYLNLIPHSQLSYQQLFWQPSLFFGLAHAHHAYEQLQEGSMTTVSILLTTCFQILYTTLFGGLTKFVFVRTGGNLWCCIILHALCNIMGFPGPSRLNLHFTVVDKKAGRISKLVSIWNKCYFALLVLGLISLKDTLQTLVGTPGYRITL
# Efflux pump inh – antifungal efflux pump inhibition, Nile Red retention | S. cerevisiae Candida pump triplex | inhibition, % at 10 µM | hit rate 0.44% among 330,000;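 active = plate passing quality check with inhibition over a set limit, or well fluorescence over plate mean plus 4 SD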;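 note: Nile Red retained in pooled yeast measured as flow cytometry median fluorescence; 0% = buffer negative control and 100% = Enniatin B positive control; higher means more Nile Red kept so more efflux inhibition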
# GRK2 inh – human GRK2 inhibition via aptamer displacement | P25098 | bead flow cytometry, FAM-aptamer displacement from GRK2 | inhibition of aptamer binding, % at 10 µM | hit rate 0.59% among 330,000 | AID 488847;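 active = inhibition of aptamer binding above 40%, roughly 3 SD of noise, on plates passing a quality check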;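 note: median bead fluorescence of bound FAM aptamer so fluorescent compounds give negative values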
# ALR inh – blocks human ALR sulfhydryl oxidase activity; P55789; purified ALR, DTT oxidation, H2O2 HRP-luminol luminescence; inhibition, % (test concentration not listed); hit rate 3.8% among 290,000; AID 485317;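 active = mean replicate inhibition above about 79%, with every replicate also reaching it, limit read from the data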
# Target sequence (P55789 whole entry, looked up): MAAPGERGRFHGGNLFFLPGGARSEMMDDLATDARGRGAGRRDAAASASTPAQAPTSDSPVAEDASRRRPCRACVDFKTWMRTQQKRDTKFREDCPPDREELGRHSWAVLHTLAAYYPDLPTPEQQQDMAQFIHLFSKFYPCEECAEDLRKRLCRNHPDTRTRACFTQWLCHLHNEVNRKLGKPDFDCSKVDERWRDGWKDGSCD
# Starred values were filed as active, the others as inactive; i = inactive; / = not tested or not shown; + = active, no number. Compounds with a hit are over-represented: about 4.5% of the library has one in this group of screens.
SMILES,HDAC3 inhib,Rtt109 Vps75,Rce1 inh,Efflux pump inh,GRK2 inh,ALR inh
OCC#CCSc1nnc(-c2ccc(Br)cc2)o1,7,-2,i,0,6,4
Cc1cccc2c1NC(=O)C2(O)N1CCCC(C)C1 (stereo not drawn),11,-5,i,0,2,-3
NS(=O)(=O)c1ccc(Sc2ccc3ccccc3c2)nc1,3,12,i,0,1,99*
COc1ccc(C=NNC(=O)c2cc(C)oc2C)cc1O,13,-4,/,0,0,99*
Cc1cc(N(C)Cc2ccccc2)nc2cc(O)ccc12,-41,-1,i,1,0,98*
CCc1nc(SCC(=O)c2ccccc2)c2ccccc2n1,2,-53,i,0,3,99*
C[C@H](CO)N1C[C@H](C)[C@@H](CN(C)S(=O)(=O)c2cccs2)Oc2ccc(NS(=O)(=O)c3ccc(F)cc3)cc2C1=O,1,4,/,0,0,-3
CC(/C=C1\SC(=S)N(NC(=O)c2ccccc2C)C1=O)=C\c1ccccc1,-1,0,i,1,6,2
Cc1ccc(NS(=O)(=O)c2cccc(C(=O)NC3CCN(Cc4ccccc4)CC3)c2)cc1,/,0,/,/,/,/
O=C(CCc1ccccc1)NNC(=O)c1ccc(Cl)cc1,-1,-5,i,0,3,-27
O=c1c(O[C@@H]2O[C@H](CO)[C@@H](O)[C@H](O)[C@H]2O)c(-c2ccc(O)cc2)oc2cc(O)cc(O)c12,7,0,/,1,4,94*
Cc1ccc(C)c(SCC(=O)N(C)C2CCS(=O)(=O)C2)c1 (stereo not drawn),3,10,/,0,4,-3
O=C(O)/C=C/C(=O)Nc1cccnc1,-5,-6,/,0,0,-5
COc1ccc(Nc2n[nH]c(N)c2C(N)=O)cc1,18,7,i,0,3,99*
NNC(=O)c1ccc(O)cc1O,8,4,i,0,0,99*
Cc1nc2sccn2c(=O)c1S(=O)(=O)N1CCN(c2ccccc2)CC1,/,-9,i,0,0,72
COc1ccc(N2C(=O)CC(NNc3ncc(Cl)cc3Cl)C2=O)cc1 (stereo not drawn),-2,-1,i,0,0,84*
CC(C)(C)OC(=O)N[C@H](/C=C/c1ccccc1)C(=O)OC(C)(C)C,3,4,/,0,1,-4
Cc1cc(Nc2ccccc2C(=O)O)n(-c2cccc(Cl)c2)n1,-5,10,i,0,1,98*
O=C(Nc1ccc(N2CCOCC2)cc1)c1ccncc1,-1,-6,i,0,0,-6
C=CCn1c(SCCN)nnc1-c1cccc(S(=O)(=O)N2CCOCC2)c1,/,6,/,/,/,/
CC(NC(=O)C1CCN(C(=O)Nc2ccccc2)CC1)c1ccc(Cl)cc1 (stereo not drawn),-1,-1,/,0,0,/
Cc1ccc(NC(=O)CS(=O)Cc2nc(-c3ccc(C)cc3)oc2C)cc1 (stereo not drawn),-3,9,i,0,1,99*
COc1cc(C)c(CNc2cccc(C)c2)cc1C,-1,9,i,0,0,44
Cc1ccc(C(=O)NCc2ccc3c(c2)OCO3)o1,4,5,i,0,0,9
SMILES,HDAC3 inhib,Rtt109 Vps75,Rce1 inh,Efflux pump inh,GRK2 inh,ALR inh
COc1ccc(C(=O)Nc2ccc(N3CCCC3)cc2)cc1OC,5,-1,i,0,0,99*
CC(C)N1CCN(S(=O)(=O)c2ccc3ccccc3c2)CC1,8,-5,+,0,0,/
O=C(O)CN1C(=O)/C(=C/c2ccccc2Cl)Oc2ccccc21,-32,8,i,0,5,4
CCOc1cc2[nH]c(=S)n(CC3CCCO3)c(=O)c2cc1OCC (stereo not drawn),7,/,i,0,0,95*
Cc1ccc(NC(=S)NNC(=O)c2nn(C)c(C)c2Cl)cc1,5,2,i,0,0,90*
CCN(CC)Cc1c(O)ccc2c(=O)c(-c3ccccc3OC)coc12,-80,-6,+,0,4,-2
COc1ccc(-c2nc(CS(=O)(=O)CC(=O)NCc3ccccc3OC)c(C)o2)cc1,-2,/,i,-1,0,99*
Cc1ccc(NC(=O)CSC2=C(C#N)C(c3ccco3)C3=C(CC(C)(C)CC3=O)N2)cc1 (stereo not drawn),9,15,i,0,2,98*
CSc1ccc(-c2nc(CSCC(=O)N3CCOCC3)c(C)o2)cc1,12,3,i,0,0,98*
N#Cc1c(N)sc2c1CCCCCC2,3,1,i,0,0,99*
CC(C)S(=O)(=O)c1cnc(N2CCOCC2)nc1N,1,2,i,0,0,-3
CCNC(=O)CCSc1nc2cc(Cl)ccc2o1,2,1,/,0,0,90*
O=C(/C=C/c1ccc([N+](=O)[O-])cc1)Nc1cccc(C(=O)Nc2ccccc2C(=O)O)c1,5,-1,/,0,1,91*
CN(C(=O)CSc1cc(Cl)ccc1Cl)C1CCS(=O)(=O)C1 (stereo not drawn),-4,-3,/,0,0,0
Cc1ccc(NN=C2c3ccccc3-c3ccccc32)cc1,-5,0,i,0,3,89*
O=C(CSc1nnc(CNC(=O)c2cccs2)o1)Nc1cccc(F)c1,3,-8,i,0,2,99*
COc1c(Br)cc([N+](=O)[O-])c(OC)c1C(=O)NC(=O)Nc1nc(C)cc(C)n1,-2,-3,i,0,1,-9
CN(C)CCCNS(=O)(=O)c1cc(Cl)ccc1Cl,-1,1,i,0,0,-4
Cc1ccc(C(=O)NC(=S)NNC(=O)COc2ccc([N+](=O)[O-])cc2)cc1,7,9,i,0,2,99*
N#Cc1c(Nc2ccccc2)sc(C(=O)c2ccc(F)cc2)c1N,/,4,i,0,0,4
C/C(=N\NC(=O)C(c1ccccc1)c1ccccc1)c1ccc(O)cc1,1,21,i,0,1,90*
COc1cccc(CNC(=O)CCS(=O)(=O)Cc2ccc(C)cc2)c1,8,-10,i,0,0,-1
CCOc1cc(C(=O)Nc2ccccc2N2CCOCC2)ccc1OCC(=O)N1CCOCC1,3,-1,/,0,5,-2
O=C(O)CSc1c[nH]c2ccccc12,-5,-3,i,0,1,98*
